Results reported in PubChem BioAssay (NCI).
About 83,000 compounds went through this panel and 20% of them were active in at least one assay; those are over-represented in the sample as a whole.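 Assay: single dose, 48 h. Readout: percent growth (0 = no net growth; negative = cell death). Active: <10.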 The source made the active and inactive calls.

How the values were obtained:
Assay in all cases: NCI-60 one-dose screen, 48 h (100 = growth as untreated, 0 = no growth, -100 = all killed)
Settings in all cases: 10 µM unless noted
[1] = tested on: NCI-H23 lung
[2] = tested on: NCI-H226 lung
[3] = tested on: NCI-H322M lung
[4] = tested on: HOP-62 NSCLC
[5] = tested on: NCI-H460 lung
[6] = tested on: HOP-92 NSCLC
[7] = tested on: NCI-H522 lung
[8] = tested on: A549/ATCC NSCLC
[9] = tested on: 786-0 renal
[10] = tested on: DU-145 prostate
[11] = tested on: K-562 leukemia
[12] = tested on: MALME-3M melanoma
[13] = tested on: MDA-MB-231 breast
[14] = tested on: SF-268 CNS
[15] = tested on: SF-295 CNS
[16] = tested on: SF-539 CNS
[17] = tested on: UACC-257 melanoma
[18] = tested on: M14 melanoma
[19] = tested on: RXF 393 renal

Measured: growth

O=C1CSC(c2ccccc2O)N1c1nnc(Cn2cnnc2)o1 (configuration not stated)
inactive: [1] 77.3% | [2] 78.5% | [3] 87.3% | [4] 78.7% | [5] 86.9% | [6] 53.9% | [7] 98.1% | [8] 97.7% | [9] 25.8% | [10] 105% | [11] 82.6% | [12] 96.2% | [13] 73.7% | [14] 82.9% | [15] 94% | [16] 89.7% | [17] 96.4% | [18] 69%

Nc1nc(N)c(-c2ccc(Cl)cc2)c(/C=C/c2ccc([N+](=O)[O-])cc2)n1
inactive: [1] 90.8% | [2] 91.4% | [3] 46.8% | [4] 100% | [5] 11.4% | [6] 76.1% | [7] 97.4% | [8] 47.9% | [9] 99.3% | [10] 87.2% | [11] 19.4% | [13] 95.4% | [19] 74.7% | [14] 79.3% | [15] 51.5% | [16] 93.5% | [17] 66.3% | [18] 63.6%

CC(/C=N/NC(=O)c1cc(-c2ccco2)[nH]n1)=C\c1ccccc1
inactive: [1] 93% | [2] 88.5% | [3] 93.3% | [4] 95.4% | [5] 127% | [6] 57.6% | [7] 110% | [8] 105% | [10] 101% | [11] 86.6% | [12] 91.3% | [13] 102% | [14] 93.9% | [15] 69.9% | [16] 102% | [17] 89.9% | [18] 95%
active: [9] -91.2%

CC(C)OCCCNCC(=O)Nc1ccc(S(=O)(=O)c2ccc(NC(=O)CNCCCOC(C)C)cc2)cc1
inactive: [1] 101% | [2] 104% | [3] 118% | [4] 85.9% | [5] 94.9% | [6] 50.2% | [7] 93.3% | [8] 106% | [9] 93.5% | [10] 113% | [11] 36.8% | [12] 99.7% | [13] 50.9% | [19] 92.8% | [14] 106% | [16] 79.4% | [17] 106% | [18] 100%

NC(=S)N/N=C/C(=O)O
inactive: [1] 99.3% | [2] 96.2% | [3] 77.5% | [4] 85.9% | [5] 99.6% | [6] 81.8% | [7] 96.8% | [8] 92.2% | [9] 104% | [10] 106% | [11] 32.7% | [13] 97.1% | [19] 107% | [14] 92.4% | [15] 71.9% | [16] 104% | [17] 86.1% | [18] 93.9%

Clc1ccc(-c2nnc(-c3ccco3)o2)cc1
inactive: [1] 91.9% | [2] 91.7% | [3] 93.6% | [4] 80.9% | [5] 108% | [6] 72.6% | [7] 99.1% | [8] 96.8% | [9] 86.8% | [10] 99.5% | [11] 93.3% | [12] 113% | [13] 99% | [14] 101% | [15] 112% | [16] 106% | [17] 93.5% | [18] 101%

Cc1cc(=O)[nH]c(N/N=C/c2cc(Br)ccc2O)n1
inactive: [1] 33.7% | [2] 40.5% | [4] 48% | [6] 55% | [7] 19.5% | [8] 23.4% | [10] 41.7% | [11] 22.5% | [13] 35.5% | [19] 70.2% | [14] 25.2% | [16] 16.3% | [17] 14.1% | [18] 10%
active: [3] -15% | [5] -1.75% | [9] 7.2% | [15] 5.67%

O=C1Nc2ccccc2SC1C1SC(=S)N(Cc2ccccc2)C1=O (configuration not stated)
active: [10] -34.7% | [11] 4.45%
inactive: [1] 96.5% | [2] 107% | [3] 113% | [4] 110% | [5] 106% | [6] 53.1% | [7] 100% | [8] 93% | [9] 100% | [12] 53.7% | [13] 94.8% | [14] 37.7% | [15] 63.2% | [16] 90.7% | [17] 88.3% | [18] 94.5%

CC1(C)N=C(N)N=C(N)N1c1cccc(CN)c1
inactive: [1] 93.2% | [2] 92.7% | [3] 94.3% | [4] 92.3% | [5] 111% | [6] 80.5% | [7] 80.7% | [8] 91% | [9] 99.1% | [10] 109% | [11] 116% | [13] 98.8% | [19] 103% | [14] 101% | [15] 94.7% | [16] 99.3% | [17] 86.5% | [18] 96.7%
